# Assay outcomes (PubChem)
# ERa coact pot: ER-alpha (human) coactivator binding potentiation. TR-FRET ERalpha-LBD/SRC-Cy5 coactivator binding, 2 h; 100 = basal binding, no effect. coactivator binding (% of control), % at 25.6 µM. hit rate 1.3% among 86,000; in the data active = activity above about 200%;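 also: binding measured in presence of low estradiol as agonist stimulus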
# Target sequence (P03372 whole entry, looked up, the tested form may be a part): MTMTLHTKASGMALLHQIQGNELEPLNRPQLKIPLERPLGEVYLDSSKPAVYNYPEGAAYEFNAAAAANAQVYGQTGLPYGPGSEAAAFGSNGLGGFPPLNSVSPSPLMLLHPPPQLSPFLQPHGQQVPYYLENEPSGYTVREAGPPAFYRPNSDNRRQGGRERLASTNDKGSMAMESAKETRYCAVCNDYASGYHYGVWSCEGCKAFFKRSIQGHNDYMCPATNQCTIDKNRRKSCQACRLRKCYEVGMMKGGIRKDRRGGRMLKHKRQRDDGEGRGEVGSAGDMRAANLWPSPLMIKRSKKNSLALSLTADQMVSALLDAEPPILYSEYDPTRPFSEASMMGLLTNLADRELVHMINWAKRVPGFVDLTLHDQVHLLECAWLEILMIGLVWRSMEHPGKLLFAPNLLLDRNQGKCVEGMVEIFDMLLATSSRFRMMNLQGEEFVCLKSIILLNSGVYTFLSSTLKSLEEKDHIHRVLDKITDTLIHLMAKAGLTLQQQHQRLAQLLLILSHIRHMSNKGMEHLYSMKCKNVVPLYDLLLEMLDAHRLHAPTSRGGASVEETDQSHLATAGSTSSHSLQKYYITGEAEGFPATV
# MT1-MMP txn act: activates MT1-MMP transcription; HT1080 MT1-MMP promoter luciferase reporter, luminescence, overnight; stronger effect = higher value; activation factor at 10 µM; hit rate 0.16% among 86,000; AID 750;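 active = activation factor of at least 2 for MT1-MMP transcription at 10 µM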
# Smad3 inh: Smad3 (human) transcription factor binding inhibition | P84022 | TR-FRET Smad3/Dy647-FoxH1 peptide binding, europium anti-His | hit rate 0.29% among 88,000 | inhibition, % at 25 µM;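 active = compounds that reduce the energy-transfer binding signal between the protein and its labelled peptide by more than half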
# Calb biofilm kill: kills Candida albicans biofilms. hit rate 0.14% among 85,000. inhibition, % at 6 µM. C. albicans biofilm + clotrimazole, Alamar Blue;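 active = inhibition above 20%; inactive = inhibition below 20%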;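 also: preformed 24 hr biofilms exposed to compound for 48 hr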
# ERb SRC1 inh: ER-beta (human) coactivator binding inhibition. Q92731. TR-FRET ER-beta LBD / SRC1-Cy5 peptide binding; receptor agonist-loaded with 1 µM estradiol. inhibition, % at 25.6 µM. hit rate 1.3% among 86,000. AID 633;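 active = compounds whose percent inhibition of the receptor-coactivator binding signal exceeds about 50% in the single-dose screen, limit read from the data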
# ERa SRC1 inh: blocks coactivator binding to human estrogen receptor alpha. P03372. inhibition, % at 25.6 µM. TR-FRET ER-alpha LBD / SRC-1 peptide, estradiol-bound. hit rate 1.7% among 86,000; in the data active = inhibition above about 50%
# A number is an active result; – = inactive; · = not tested or not shown; [ ] = dose if it differs, or a comment. Sampled rows, rich in hits. Any-hit rate of the full collection: about 3.8%.
SMILES,ERa coact pot,MT1-MMP txn act,Smad3 inh,Calb biofilm kill,ERb SRC1 inh,ERa SRC1 inh
COC(=O)c1[nH]c2cc(C)ccc2c1NC(=O)CN1CCN(c2ccccc2OC)CC1,·,–,·,·,·,·
COC(=O)c1ccccc1NC(=O)c1sc(=S)n(C)c1N,–,–,–,–,–,70[fluorescence artefact?]
Cn1nnnc1SCC(=O)Nc1nc(-c2ccccc2)c(-c2ccccc2)o1,391,–,–,–,–,–
O=C(Nc1cccc(Cl)c1)NC1CCCCC1,·,–,·,·,·,·
COc1cc(NCCCCCCCN)c2ncccc2c1,–,–,–,–,–,77.6[fluorescence artefact?]
C=CCn1cnc2c(c1=O)c1nc3ccccc3nc1n2/N=C/c1cccc(OC)c1,–,–,–,–,–,68[fluorescence artefact?]
CC(C)(C)NC(=O)C(c1ccc(F)cc1)N(Cc1ccco1)C(=O)c1csnn1 (configuration not stated),–,–,–,–,–,–
COc1ccc(CCn2c(C)cc(C(=O)CSc3nnnn3-c3ccccc3)c2C)cc1OC,–,–,–,–,–,65[fluorescence artefact?]
Cc1nn(C(=O)c2c([N+](=O)[O-])cnn2C)c(C)c1Cl,–,–,–,–,–,–
COc1cccc(C2CC(c3ccccc3OC)n3ncnc3N2)c1 (configuration not stated),595[fluorescence artefact?],–,–,–,–,–
O=[N+]([O-])c1ccc(-c2nnc(CSc3nc(-c4ccccc4)nc4ccc(F)cc34)o2)cc1,–,–,–,–,–,–
CCn1c(SC(C)C(=O)O)nc2sc3c(c2c1=O)CCC3 (configuration not stated),–,–,–,–,92[fluorescence artefact?],93[fluorescence artefact?]
Cc1occc1C(=O)NCCCCNC(=O)c1ccoc1C,–,–,–,–,–,–
CCCC(C)NC1=NCCCCC1 (configuration not stated),–,–,–,–,–,–
NC(CSS(=O)(=O)O)=N[C@H]1C[C@H]2CC[C@@H]1C2,·,·,–,·,·,·
COc1ccccc1C(=O)Nc1nc(-c2ccc(S(=O)(=O)N3CCOCC3)cc2)cs1,399[fluorescence artefact?],–,–,–,–,–
Cc1ccc(CNc2nc(N)c([N+](=O)[O-])c(Nc3ccc(F)cc3)n2)cc1,–,–,–,–,–,–
Cc1ccc(C(=O)NCCCN2CCOCC2)o1,–,–,–,–,–,–
CC(C)CSc1nnc2c(n1)[nH]c1ccccc12,–,–,–,–,–,–
CCc1ccccc1NC(=O)CSc1nnc(Cn2nnc3ccccc32)n1C,–,–,–,–,–,–
CCCCNC(=O)Cc1coc2ccc3ccccc3c12,–,–,–,–,–,–
O=C(Oc1cccc(-n2cnnn2)c1)C1CCCCC1,–,–,–,–,–,–
C[N+]1(NCC[N@+]2(C)CCc3ccccc3C2)CCCCC1,·,·,95,·,·,·
COc1cc(C(=O)Nc2ccncc2)cc(OC)c1OC,–,–,–,–,–,–
Cc1ccc(C(C(=O)NC(C)(C)C)N(Cc2cccs2)C(=O)c2csnn2)cc1 (configuration not stated),–,–,–,–,–,60
SMILES,ERa coact pot,MT1-MMP txn act,Smad3 inh,Calb biofilm kill,ERb SRC1 inh,ERa SRC1 inh
COc1ccc(CN[C@H](C)C(=O)O)cc1,·,·,–,·,·,·
COc1ccc2c(Cc3c4ccccc4cc4ccccc34)cncc2c1O,·,·,–,·,·,·
Cc1ccc(/C=N/c2sc3c(c2C#N)CCC3)s1,–,2.3,–,–,–,–
c1ccc(OCCOCCN2CCOCC2)cc1,–,–,–,63,–,–
COc1ccccc1-c1nn2c(-c3ccc(C(C)(C)C)cc3)nnc2s1,241,–,–,–,–,–
O=C(NC1CCCCC1)N1CCCC1,–,–,–,–,–,–
Cn1c(SCC(=O)Nc2ccccc2F)nnc1-c1cc2ccccc2o1,597[fluorescence artefact?],–,–,–,–,–
Cc1nnc2sc(-c3ccc(NC(=O)c4cccnc4)cc3)nn12,–,–,–,–,–,–
Cc1nn(-c2ccccc2)c(C)c1C(=O)OC/C(O)=C(\C#N)c1nc2ccccc2[nH]1,–,–,–,–,–,56.1[fluorescence artefact?]
Cc1ccc(-c2nnc(CSc3nc4cc5c(cc4cc3C)OCO5)o2)cc1,206.2[fluorescence artefact?],–,–,–,60.5,76.9[fluorescence artefact?]
O=C(Nc1cccc(-c2nnc(-c3ccccc3)o2)c1)C1CCCCC1,208.0[fluorescence artefact?],–,–,–,–,–
CCOC(=O)c1cnn(-c2sc(C(=O)OCC)c(C)c2C(=O)OCC)c1N,–,–,–,–,64.4[fluorescence artefact?],63.1[fluorescence artefact?]
COc1nnc(-c2ccc(C(=O)N3C[C@@H]4C[C@H](C3)c3cccc(=O)n3C4)cc2)c2ccccc12,340.1,–,–,–,–,–
Nc1[nH]c(=S)[nH]c(=O)c1N=Nc1c(Br)cc(S(N)(=O)=O)cc1Br,·,·,54,·,·,·
NC(=O)NCCS[C@H]1CCCC[C@@H]1O,·,·,–,·,·,·
Cc1ccc(C(=O)Nc2ccc3cn[nH]c3c2)cc1S(=O)(=O)N1CCCCC1,–,2.1,–,–,–,–
COC(=O)Oc1c(Br)c(=O)oc2ccccc12,–,–,–,–,–,63.8
COc1ccc(-c2cc(-c3cccs3)c(C#N)c(SCC(=O)NCc3ccco3)n2)cc1,–,–,–,–,–,54
CCOC(=O)c1nn(-c2ccc(Cl)cc2)c2nc(CC)c(C#N)c(=O)n12,202.5,–,–,–,–,–
Cn1c(C(=O)NCc2cccs2)cc2c(=O)n(C)c3ccccc3c21,513[fluorescence artefact?],–,–,–,–,–
CCc1nnc(NC(=O)C2c3ccccc3Oc3ccccc32)s1,–,–,–,–,–,–
CC(C)[C@@H]1OC(=O)C=CC=CC=CC=CC=CC[C@@H](O)[C@H](C)[C@@H](O)C[C@H](O)C[C@H](O)C[C@H](O)C[C@H](O)C[C@H](O)C[C@H](O)C=C[C@@H]1C,·,·,–,·,·,·
Cc1ncc(CN=Cc2ccc(Cl)cc2)c(N)n1,·,·,–,·,·,·
Cc1cccc(NC(=O)CSc2nnc(-c3ccncc3)n2C)c1,–,–,–,–,–,–
CCC/C=C(\CCC)C(NP(=O)(c1ccccc1)c1ccccc1)c1ccc(C(F)(F)F)cc1 (configuration not stated),·,–,·,·,·,·
N#Cc1c(SCC(=O)OCc2ccccc2)nsc1SCC(=O)OCc1ccccc1,–,–,–,–,–,–
Cc1nc(N)sc1-c1csc(Nc2ccccc2)n1,–,2.3,–,–,–,–
Nc1c(C(=O)NCCN2CCOCC2)c2nc3ccccc3nc2n1-c1ccc2c(c1)OCO2,–,–,–,–,–,62.8[fluorescence artefact?]
CCCCNC(=O)NC1(C(F)(F)F)Oc2ccccc2O1,–,–,–,–,–,–
